A short description of this assay: dose response, counter-screen, biochemical, fluorescence, single-stranded RNase substrate (AID 588502). The note with it: oligo substrate without MazF, fluorescence increase, 5 h. (A counterscreen serves to expose hits that act by an unwanted route or on another target.)

Here are results for one molecule from PubChem BioAssay AID588502 (Sanford-Burnham Center for Chemical Genomics, 2011).

Results with a measured potency or affinity are listed apart. A number with no mark means an inactive call. No rule for the calls is given here. Some results are limits rather than exact numbers.

Consider `CC1CCC(=NNS(=O)(=O)c2ccc([N+](=O)[O-])cc2)CC1` (stereo unspecified), for which the EC50 was above 99 µM.

For orientation: EC50 means the concentration that produces a half-maximal response.
